A number with no mark means an inactive call.
Tested on: Vero E6 infected with SARS-CoV-2
Assay: inhibition of SARS-CoV-2 cytopathic effect; higher = more antiviral protection, active = above 15
Details: 48 h

SMILES | inhibition of SARS-CoV-2 cytopathic effect (1 nM) [%] | inhibition of SARS-CoV-2 cytopathic effect (8.33 nM) [%] | inhibition of SARS-CoV-2 cytopathic effect (100 nM) [%] | inhibition of SARS-CoV-2 cytopathic effect (833.33 nM) | inhibition of SARS-CoV-2 cytopathic effect (10000 nM)
COc1cc(/C=C/C(=O)O)ccc1O [ferulic-acid] | 2.44 | -0.76 | -1.01 | 3% | -0.17%
CCCCCCOC(=O)CCC(=O)CN [hexaminolevulinate] | -0.29 | 0.97 | 1.79 | 1.44% | 5.39%
Nc1ccc(C(=O)O)cc1 [potassium-p-aminobenzoate] | -5.31 | -2.38 | -5.27 | -0.2% | -5%
O=c1oc2c(O)c(O)cc3c(=O)oc4c(O)c(O)cc1c4c23 [ellagic-acid] | 0.02 | 0.42 | 4.12 | 1.76% | -1.74%
CCCCNc1ccc(C(=O)OCCN(C)C)cc1 [tetracaine] | 2.75 | -1.31 | -0.22 | -2.39% | 0.71%
CCC(=O)N1CCOc2c(cc(-c3ccc(OC)c(OC)c3)cc2OC[C@H]2CCCN(C)C2)C1 | 1.79 | 8.72 | 0.95 | 1.75% | 0.51%
CCC(C)CCCC(=O)N[C@@H](CCN)C(=O)N[C@H](C(=O)N[C@@H](CCN)C(=O)N[C@H]1CCNC(=O)[C@H]([C@@H](C)O)NC(=O)[C@H](CCN)NC(=O)[C@H](CCN)NC(=O)[C@H](CC(C)C)NC(=O)[C@@H](CC(C)C)NC(=O)[C@H](CCN)NC1=O)[C@@H](C)O (stereo not given in full) [colistin] | 0.955 | -0.06 | 3.56 | 0.76% | -2.41%
Cn1c(NC[C@@H](N)Cc2ccccc2)nc(-c2ccncc2)c(-c2ccc3ccccc3c2)c1=O | -0.22 | 0.05 | -0.08 | 2.09% | 32.9% (active)
N[C@@H](CS(=O)O)C(=O)O [L-cysteinesulfinic-acid] | 0.48 | 0.74 | 1.16 | -1.19% | 2.03%
CN[C@H](CC(C)C)C(=O)N[C@H]1C(=O)N[C@@H](CC(N)=O)C(=O)N[C@H]2C(=O)N[C@H]3C(=O)N[C@H](C(=O)N[C@H](C(=O)O)c4cc(O)cc(O)c4-c4cc3ccc4O)[C@H](O)c3ccc(c(Cl)c3)Oc3cc2cc(c3O[C@@H]2O[C@H](CO)[C@@H](O)[C@H](O)[C@H]2O[C@H]2C[C@](C)(N)[C@H](O)[C@H](C)O2)Oc2ccc(cc2Cl)[C@H]1O | 0.55 | 1.31 | -0.56 | 3.7% | 0.87%
N#CCNC(=O)c1ccc(-c2ccnc(Nc3ccc(N4CCOCC4)cc3)n2)cc1 | -0.49 | -0.77 | -0.33 | -4.04% | -6.6%
CCOc1cc([C@@H](CS(C)(=O)=O)N2C(=O)c3cccc(NC(C)=O)c3C2=O)ccc1OC [apremilast] | 2.28 | -0.67 | 1.6 | -0.47% | -2.14%
Cc1ccc(CNc2ncnc3ccc(-c4ccc(CO)o4)cc23)o1 | -1.31 | 0.26 | 0.15 | -0.45% | 1.88%
COC(=O)C[C@](O)(CCC(C)(C)O)C(=O)O[C@@H]1C(OC)=C[C@]23CCCN2CCc2cc4c(cc2[C@H]13)OCO4 [harringtonine] | 1.51 | 0.45 | -10.7 | 19.9% (active) | -9.74%
c1ccc(OCc2ccc(CCCN3CCOCC3)cc2)cc1 [fomocaine] | 0.24 | 1.88 | 1.23 | -0.27% | 3.83%
Cc1[nH]c(/C=C2\C(=O)Nc3ccc(S(=O)(=O)Cc4c(Cl)cccc4Cl)cc32)c(C)c1C(=O)N1CCC[C@@H]1CN1CCCC1 | -0.63 | -2.66 | -1.94 | 1.33% | 50.2% (active)
CCCCNc1ncc2c(-c3ccc(CN4CCN(C)CC4)cc3)cn([C@H]3CC[C@H](O)CC3)c2n1 | 1.92 | 2.77 | -0.22 | -9.69% | 7.04%
CCCCCCCCCCCCCCCC(=O)OC[C@@H](NC(=O)C(Cl)Cl)[C@H](O)c1ccc([N+](=O)[O-])cc1 [chloramphenicol-palmitate] | 0.12 | 0.68 | -1.3 | -1.25% | 0.57%

SMILES | inhibition of SARS-CoV-2 cytopathic effect (1 nM) [%] | inhibition of SARS-CoV-2 cytopathic effect (8.33 nM) [%] | inhibition of SARS-CoV-2 cytopathic effect (100 nM) [%] | inhibition of SARS-CoV-2 cytopathic effect (833.33 nM) | inhibition of SARS-CoV-2 cytopathic effect (10000 nM)
COc1ccc(CC(=O)NC(/N=C(\NC#N)Nc2cccc3ncccc23)C(C)(C)C)cc1OC (stereo not given) | -0.32 | 1.83 | 1.99 | 1.34% | -0.99%
O=C1NS(=O)(=O)c2ccccc21 [saccharin] | 0.13 | -1.09 | 0.17 | -0.12% | -2.82%
CCN(CC)CCN(Cc1ccc(-c2ccc(C(F)(F)F)cc2)cc1)C(=O)Cn1c(SCc2ccc(F)cc2)nc(=O)c2c1CCC2 [darapladib] | 1.47 | 1.73 | -1.85 | -2.02% | -25.3%
[Cl][Ti][Cl].c1cc[cH-]c1.c1cc[cH-]c1 [titanocene-dichloride] | 3.56 | -0.14 | 1.81 | -1.85% | 0.26%
COC(=O)C1=C(C)NC(C)=C(C(=O)OCC(C)C)C1c1ccccc1[N+](=O)[O-] (stereo not given) [nisoldipine] | -1.53 | 0.72 | -2.24 | -0.83% | 1.64%
CCOC(=O)C(=O)Nc1cccc(OC)c1C(N)=O | 6.62 | 7.85 | 6.88 | 2.83% | -0.82%
CC(C)(C)/[N+]([O-])=C/c1ccc(S(=O)(=O)O)cc1S(=O)(=O)O | -1.02 | -0.15 | -0.41 | 0.47% | 0.8%
CO[C@@H]1[C@@H](O[C@@H]2O[C@H](C)[C@@H](O[C@H]3C[C@@](C)(O)[C@@H](OC(=O)CC(C)C)[C@H](C)O3)[C@H](N(C)C)[C@H]2O)[C@@H](CC=O)C[C@@H](C)[C@@H](O)/C=C/C=C/C[C@@H](C)OC(=O)C[C@H]1OC(C)=O [josamycin] | 2.65 | 0.07 | -2.91 | -1.73% | -7.02%
Nc1nc2ccc(OC(F)(F)F)cc2s1 [riluzole] | -0.39 | -3.06 | 0.81 | 3.82% | 1.88%
NS(=O)(=O)c1cc2c(cc1Cl)NC(CC1CCCC1)NS2(=O)=O (stereo not given) [cyclopenthiazide] | 1.26 | 2.37 | -0.67 | -2.85% | -0.14%
CCCN(CCC)C(=O)C1=Cc2ccc(-c3ccc(C(=O)N4CCCC4)cc3)cc2N=C(N)C1 [motolimod] | 0.77 | 0.05 | 1.88 | 1.37% | -1.01%
N#CSc1cc(SC#N)c(N)nc1N | -1.78 | 0.62 | 3.56 | 0.7% | 11.2%
Cn1cc(C[C@@H](N)C(=O)O)c2ccccc21 [indoximod] | -3.51 | -2.58 | -2.33 | -1.85% | -1.3%
NS(=O)(=O)c1cc(-c2nnn[nH]2)c(NCc2cccs2)cc1Cl [azosemide] | 2.38 | -0.55 | 3.16 | 9.99% | -3.43%
c1ccc(CN2CCC3(CCc4ccccc43)CC2)cc1 | -1.07 | -1.48 | 0.06 | 1.63% | 0.48%
COc1cc2cc(c1Cl)N(C)C(=O)C[C@H](OC(=O)C(C)C)[C@]1(C)O[C@@H]1[C@H](C)[C@@H]1C[C@@](O)(NC(=O)O1)[C@H](OC)/C=C/C=C(\C)C2 [ansamitocin-p-3] | 2.87 | -1.3 | -3.14 | -0.53% | 0.75%
CC(C)(C)NCC(O)COc1cccc2c1CCC(=O)N2 (stereo not given) [carteolol] | 2.16 | 1.11 | 0.54 | 2.62% | -0.66%
NC(=O)CN1CC(c2ccccc2)CC1=O (stereo not given) [phenylpiracetam] | 1.63 | -10.6 | 2.27 | 1.14% | -0.44%
